In PubChem BioAssay AID1466 (National Center for Advancing Translational Sciences (NCATS), 2008):
Out of some 200,000 compounds screened, about 10 (0.005%) were called active. Another 8% or so got no clear call; they are omitted. Calls come from the whole dose curve; as a rule, active = well fitted inhibition curve with a large enough effect; inconclusive = small, poorly fitted or top-dose-only effect, or effect the other way, or another doubt; inactive = no such curve, though single readings can be large or run the other way. What follows is part of a selection rich in actives, with near analogues and random picks from the rest. A call without a number means that no potency is given here.
Potency is the fitted concentration of half-maximal effect.

The compounds below were run against Lysosomal alpha-glucosidase (Homo sapiens) (UniProt P10253) (assay: qHTS Assay for Inhibitors of Human alpha-Glucosidase as a Potential Chaperone Treatment of Pompe Disease). Conditions: purified human GAA, 4-MU-alpha-glucoside fluorescence; series mostly up to 76.9 µM.
Description: NIH Chemical Genomics Center [NCGC] NIH Molecular Libraries Probe Production centers Network [MLPCN] MLPCN Grant: 1R03MH084841-01 Assay Submitter (PI): Wei Zheng NCGC Assay Overview: Alpha-glucosidase is responsible for hydrolysis of terminal, non-reducing 1,4-linked alpha-D-glucose residues with release of alpha-D-glucose. It is a lysosomal hydrolase that is required for the degradation of a small percentage (1-3%) of cellular glycogen in human. Deficiency of this enzyme results in glycogen-storage disease type II (GSDII), also referred to as Pompe disease, an autosomal recessive disorder. Structurally normal glycogen is accumulated in lysosomes and cytoplasm in affected patients, primarily in muscle tissues. Excessive glycogen storage within lysosomes may interrupt normal functioning of other organelles and leads to cellular injury. In turn, this leads to enlargement and dysfunction of the entire organ involved (eg, cardiomyopathy and muscle weakness). It has reported that the improper folding and trafficking of alpha-glucosidase resulting from the genetic mutations may account for a significant number of Pompe patients. […] We optimized this alpha-glucosidase assay in 1536-well plate format for identifying the novel small molecule inhibitors with the structures other than the sugar analogs in order to develop the new pharmacological chaperones.
NCGC Assay Protocol Summary: This is a fluorogenic enzyme assay with 4-methylumbelliferyl-alpha-D-[…] as the substrate and human alpha-glucosidase as the enzyme preparation. Upon the hydrolysis of this fluorogenic substrate, the resulting product, 1. 4-methyllumbelliferone, can be excited at 365 nm and emits at 440 nm which can be detected by a standard fluorescence plate reader. Data were normalized to the controls for basal activity (without enzyme) and 100% activity (with enzyme). In the AC50 values were determined from concentration-response data modeled with the standard Hill equation. Assay buffer: 50 mM citric acid (titrated with potassium phosphate to pH 5.0), 0.005% Tween-20, pH 5.0. (pH 5.0 is an optimal condition for this enzyme assay) 1536-well assay protocol for the human alpha-glucosidase: (1) Add 2 ul/well of enzyme (4 nM final) (2) Add 23 nL compounds in DMSO solution. The final titration was 0.7 nM to 77 uM. (3) Add 1 ul of substrate (400 uM final) (4) Incubate at room temperature for 20 min. (5) Add 2 ul stop solution (1M NaOH and 1M Glycine mixture, pH 10) (6) Detect the assay plate in a ViewLux plate reader (PerkinElmer) with Ex=365 nm and Em=440nm. Keywords: Alpha-glucosidase, Pompe Disease, pharmacological chaperone, chaperone therapy, high throughput screening, alpha-glucosidase inhibitor, MLSMR, MLSCN, NIH Roadmap, qHTS and NCGC
With Cc1cc(/C=C2/C(=O)NC(=O)N(Cc3ccco3)C2=O)c(C)n1-c1ccc(C(=O)O)cc1 the Potency was 31.6 µM (active).
For Cc1c(C(=O)O)cccc1-n1c(C)cc(/C=C2\C(=O)NC(=O)N(c3ccc4c(c3)OCO4)C2=O)c1C, the Potency was “inactive”.
For Cc1ccc(-n2c(C)cc(/C=C3\C(=O)NC(=O)N(C)C3=O)c2C)cc1C, the Potency was “inactive”.
In the case of CCOP(=O)(OCC)C(NC(=O)c1ccc(OC)cc1)C(Cl)(Cl)Cl (stereo not given), the Potency is reported as “inactive”.
For CCN1CC2C3CCC(C)(O3)C2C1 (stereo not given), the Potency was “inactive”.
